Shown are actives, neighbours in structure and some others; about 7.3% of the full set was active somewhere.
HCMV inh: qHTS Assay for inhibitors of the human cytomegalovirus (HCMV) | HFF cells, HCMV-luciferase reporter, 72 h; active compounds read low | AID 1259415, 2018 | activity change, negative = inhibition, % at 57.5 µM | 410,000 compounds, 4.5% hits; in the data active = activity change below about -60%; inconclusive = no clear call, values can overlap the other calls; inactive = above about -39%
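Two-dose cell screen: HFF monolayers treated with compounds and infected with luciferase-expressing HCMV at 1 PFU/cell, 72 h at 37C, then lysed for luciferase measurement.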
FMDV inh: High Throughput Screening for Foot and Mouth Disease Virus Antivirals. FMDV antiviral cell-based qHTS. Potency, µM (titrated, usually from 57.9 µM), actives largely listed as inhibitors. 410,000 compounds, 1.2% hits. AID 1159524, 2015; calls by dose curve; tested in HEK293T cells; note: read-out not given here; nearly all actives have a fitted effect of over 45% in size
HCV inhibitor: qHTS Assay for Inhibitors of Hepatitis C Virus (HCV). Huh7.5.1 HCVcc-Cre infection, luciferase reporter, 44 h. Potency, µM (top dose mostly 41.8 µM), hits mostly inhibitors. 340,000 compounds, 3.4% hits. AID 651820, 2012
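Reporter virus HCVcc-Cre (~0.5 moi) infects cells exposed to compound; seeding density 1,000 cells/well with 4 h settling beforehand. Luminescence, 15 sec read, taken 44 h post-infection following a 15 min RT substrate incubation.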
AmpC detergent: qHTS Inhibitors of AmpC Beta-Lactamase (assay with detergent); AmpC hydrolysis of nitrocefin, absorbance 480 nm, 0.01% Triton; 370,000 compounds, 0.041% hits; AID 485294, 2010; Potency, µM (doses to about 114 µM), actives largely listed as inhibitors; note: nearly all actives have a fitted effect of over 25% in size
Target sequence (P00811 whole entry, looked up): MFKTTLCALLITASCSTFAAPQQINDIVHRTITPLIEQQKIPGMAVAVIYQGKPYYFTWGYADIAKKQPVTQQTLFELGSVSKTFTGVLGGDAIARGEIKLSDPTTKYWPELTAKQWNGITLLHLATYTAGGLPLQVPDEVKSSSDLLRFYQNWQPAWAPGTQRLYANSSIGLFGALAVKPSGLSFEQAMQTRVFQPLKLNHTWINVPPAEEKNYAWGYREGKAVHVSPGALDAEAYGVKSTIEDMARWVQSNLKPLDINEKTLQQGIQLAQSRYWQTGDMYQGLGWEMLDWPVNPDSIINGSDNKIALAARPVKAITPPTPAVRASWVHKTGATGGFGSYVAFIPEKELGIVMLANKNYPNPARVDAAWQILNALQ
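20 mM phosphate pH 7.0 + 0.01% (detergent screen) or 0.0001% Triton X-100; 5.3 nM AmpC reagent; cpd preinc 15 min RT; nitrocefin (800 uM stock) to start; A480 q20 s × 4 min; Activity was normalised to no-enzyme and no-compound control wells.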
AmpC inh no detg: qHTS Inhibitors of AmpC Beta-Lactamase (assay without detergent). P00811. 330,000 compounds, 0.52% hits. Potency, µM (doses to about 57.1 µM), hits mostly inhibitors. AmpC nitrocefin hydrolysis, absorbance 480 nm, 0.0001% Triton. AID 485341, 2010; note: nearly all actives have a fitted effect of over 20% in size
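AmpC (5.3 nM in the dispensed reagent) in 20 mM phosphate pH 7.0 with 0.01% (detergent screen) or 0.0001% Triton X-100 was preincubated with compounds for 15 min at room temperature. Nitrocefin was then added from an 800 uM solution, and hydrolysis was followed at 480 nm.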
Of the large screens only hits and unclear results are named; the others gave an inactive call. Unless noted, calls come from the whole dose curve; as a rule, active = well fitted curve in the direction sought with a large enough effect; inconclusive = small, poorly fitted or top-dose-only effect, or another doubt; inactive = no such curve, though single readings can be large; an effect the other way counts as inactive or inconclusive.

O=C(CCC(=O)N1CCSc2ccccc21)NCc1ccccc1Cl	HCMV inh -62 (no result: HCV inhibitor, AmpC inh no detg)
Cc1cccc(-c2cc(NC=O)c3ncc(-c4cccc(C(=O)N(C)C)c4)n3c2)c1	FMDV inh inconclusive (no result: HCV inhibitor, AmpC detergent, AmpC inh no detg)
O=C(C[C@H]1C/C=C\C[C@@H](Cc2ccc(F)cc2)C(=O)OC[C@@H](Cc2c[nH]c3ccccc23)NC1=O)NCCO	none (no result: AmpC detergent)
O=C(C(Cc1ccccc1)N1C(=O)c2ccccc2C1=O)N1c2ccccc2CCc2ccccc21 (stereo unspecified)	HCMV inh -66, HCV inhibitor 10µM
Cc1noc2ncnc(Oc3ccccc3)c12	none
CC(=O)Nc1cc(-c2ccc(N3CCN(C)CC3)cc2)cn2c(-c3ccc(S(C)(=O)=O)cc3)cnc12	none (no result: HCV inhibitor, AmpC detergent, AmpC inh no detg)
COCCN1Cc2cc(C(=O)OC)c3c(c2C1=O)c1ccccc1n3S(=O)(=O)c1ccc(C)cc1	none (no result: FMDV inh, HCV inhibitor, AmpC detergent, AmpC inh no detg)
CC(=O)Nc1cc(-c2cccnc2)cn2c(-c3cccc(C(F)(F)F)c3)cnc12	HCMV inh -62 (no result: HCV inhibitor, AmpC detergent, AmpC inh no detg)
COc1cc(C(=O)Oc2ccccc2/C=N/NC(=O)c2ccc(C)cc2)cc(OC)c1OC	HCMV inh -99, HCV inhibitor 7.9µM
COc1cccc(OCCNC(=O)c2cc(OC)c(OC)c(OC)c2)c1	HCV inhibitor inconclusive (no result: HCMV inh)
CCN(c1ccccc1)S(=O)(=O)c1ccc(NC(=S)NC(=O)c2cccs2)cc1	HCMV inh inconclusive, FMDV inh inconclusive, HCV inhibitor 10µM, AmpC inh no detg 14µM
Cc1ccc(-c2nc(-c3ccccc3)no2)cc1	FMDV inh 11µM
CN(C)CCNC(=O)c1cccc(-c2cnc3c(NC=O)cc(-c4ccc(S(C)(=O)=O)cc4)cn23)c1	HCMV inh -66 (no result: HCV inhibitor, AmpC detergent, AmpC inh no detg)
C=C[C@@H]1c2cc(C)ccc2N(S(=O)(=O)c2ccc(C)cc2)[C@H](c2ccc(OC(C)=O)cc2)C1(C#N)C#N	HCMV inh -97, HCV inhibitor 8.9µM
COc1ccc(Br)cc1/C=N/NC(=O)c1cc(OC)c(OC)c(OC)c1	HCMV inh inconclusive, HCV inhibitor inconclusive
COc1cc(C(=O)N/N=C/c2ccsc2C)cc(OC)c1OC	HCMV inh -79, HCV inhibitor inconclusive
CN(Cc1cn(C)nc1-c1ccc(Oc2ccccc2)cc1)Cc1cnc2ccccn12	FMDV inh 11µM, HCV inhibitor inconclusive
COC(=O)c1cccc2c([N+](=O)[O-])c(NC(C)=O)cc(C(=O)OC)c12	none (no result: FMDV inh, HCV inhibitor, AmpC detergent, AmpC inh no detg)
Cc1c(C(=O)NCc2ccc(F)cc2)sc2ncnc(NCC3CCCO3)c12 (stereo unspecified)	none (no result: HCMV inh, HCV inhibitor, AmpC detergent, AmpC inh no detg)
COc1ccc(C(=O)Nc2ccccc2C(=O)N/N=C/c2ccncc2)cc1OC	FMDV inh 14µM
CC(C(=O)Nc1ccc(F)cc1Cl)N(C)CCOc1ccccc1 (stereo unspecified)	HCMV inh -61
CCCN(CCC)S(=O)(=O)c1ccc(NS(C)(=O)=O)cc1	none
O=C(N/N=C/c1cc(Br)ccc1OC(=O)c1ccc(Br)cc1)c1ccncc1	HCV inhibitor 3.2µM
CCC(C)NC(=O)c1sc2nc(C)c(C(=O)Nc3ccc(C)cc3C)c(-c3ccc(Br)cc3)c2c1N (stereo unspecified)	none (no result: HCV inhibitor, AmpC inh no detg)
COc1ccc(CCN2CC(C(=O)NCc3ccon3)CCC2=O)cc1 (stereo unspecified)	none (no result: HCV inhibitor, AmpC detergent, AmpC inh no detg)
COc1ccc(C(=O)N2CC(=O)Nc3ccc(C)cc3C2c2ccccc2)cc1OC (stereo unspecified)	none (no result: HCV inhibitor, AmpC inh no detg)
CC(=O)Oc1ccc(C2C3=C(CC(C)(C)CC3=O)Nc3cc4c(cc32)OCCO4)cc1 (stereo unspecified)	none
Cc1cccc(Oc2ncnc3onc(C)c23)c1	AmpC inh no detg 0.79µM
Cc1ccc(-c2nc(-c3ccccc3)no2)c(Cl)c1	HCMV inh -79
COc1ccccc1-c1cc(NC(C)=O)c2ncc(-c3cccc(C(F)(F)F)c3)n2c1	none (no result: HCV inhibitor, AmpC detergent, AmpC inh no detg)
CN(C)CCNC(=O)c1cccc(-c2cc(NC=O)c3ncc(-c4cccc(C(F)(F)F)c4)n3c2)c1	HCMV inh -61 (no result: HCV inhibitor, AmpC detergent, AmpC inh no detg)
Cn1cc([N+](=O)[O-])c(C(=O)Nc2nccs2)n1	HCMV inh -96, HCV inhibitor inconclusive
CC1(C(=O)NS(=O)(=O)c2ccccc2Cl)CCN1C(=O)c1ccccc1 (stereo unspecified)	none (no result: HCV inhibitor, AmpC detergent, AmpC inh no detg)
O=C(NC(=S)NNC(=O)c1cccs1)c1ccco1	HCV inhibitor inconclusive
CN(C)C(=O)c1cccc(-c2cnc3c(NC=O)cc(-c4cccc(C(F)(F)F)c4)cn23)c1	HCMV inh inconclusive, FMDV inh 32µM (no result: HCV inhibitor, AmpC detergent, AmpC inh no detg)
COc1ccc(C(=O)N/N=C/c2ccccc2OC(=O)c2ccccc2)cc1	HCMV inh -97, HCV inhibitor inconclusive
CCOC(=O)[C@]12CCC=C1N(Cc1ccc(Cl)cc1Cl)C(=O)[C@H](CC(=O)NCCCN1CCCC1=O)C2	none (no result: HCV inhibitor, AmpC detergent, AmpC inh no detg)
COc1ccc(C(=O)N/N=C/c2ccc(OC(=O)c3ccccc3)cc2)cc1	none
C#CCOc1ccc(C2C3=C(COC3=O)Nc3cc4c(cc32)OCO4)cc1OC (stereo unspecified)	HCMV inh -82
O=C1OCC2=C1C(c1ccc(F)cc1)c1cc3c(cc1N2)OCCO3 (stereo unspecified)	HCMV inh -85
Cc1csc(SCC(=O)Nc2cccc(C)c2C)n1	HCMV inh -64
Clc1cccc(Cl)c1C1N2CCCN12 (stereo unspecified)	HCMV inh -63
COc1ccc(C(=O)Nc2ccccc2C(=O)N/N=C/c2cccc3ccccc23)cc1	FMDV inh 0.32µM
O=C(NCc1ccco1)c1nc2c(nnn2Cc2ccccc2Cl)c(=O)[nH]1	HCMV inh -98, HCV inhibitor inconclusive (no result: FMDV inh)
CC(C)(C)OC(=O)C1=CC[C@@H](c2ccc(Cl)c(Cl)c2)N(S(=O)(=O)c2ccc(F)cc2)[C@H]1c1cccc(F)c1	HCMV inh -64, FMDV inh inconclusive (no result: HCV inhibitor, AmpC detergent, AmpC inh no detg)
C=CCN(CC=C)S(=O)(=O)c1ccc(NC(=S)NC(=O)c2ccco2)cc1	HCMV inh inconclusive, FMDV inh inconclusive, HCV inhibitor inconclusive, AmpC inh no detg 35µM
CCCOC(=O)Nc1ccc([As](=O)(O)O)cc1NC(=O)OCCC	HCMV inh -80
CCOc1ccccc1CNC(=O)c1cn(-c2ccc(OC)cc2)c(=O)c2ccccc12	HCMV inh inconclusive (no result: HCV inhibitor, AmpC inh no detg)
Cc1c(CCOC(=O)CC23CC4CC(CC(C)(C4)C2)C3)sc[n+]1CC(=O)c1ccccc1	HCMV inh -71, FMDV inh 28µM
COc1ccc(/C=N/NC(=O)c2nc(-c3ccccc3)cc(-c3ccccc3)n2)cc1	HCMV inh inconclusive, HCV inhibitor 10µM, AmpC detergent inconclusive

Source: PubChem (National Center for Advancing Translational Sciences (NCATS))
